About 83,000 compounds went through this panel and 20% of them were active in at least one assay; those are over-represented in the sample as a whole.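 Note: values are percent growth. 100 is the growth of untreated cells, values between 100 and 0 indicate rising inhibition; between -100 and 0 indicates cell death.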 A number with no mark means an inactive call. Activity calls are given as the source filed them.
What follows are compounds tested on SK-MEL-28 melanoma (assay: NCI-60 one-dose screen, 48 h (100 = growth as untreated, 0 = no growth, -100 = all killed)). Details: 10 µM unless noted.
Description: Growth inhibition of the SK-MEL-28 human tumor cell line is measured as a screen for anti-cancer activity. Cells are grown in 96 well plates and exposed to the test compound for 48 hours. Compounds are tested at a single concentration, which is 10^-5 M for most compounds. The reported endpoint is percent growth (GI% or GIPRCNT), where numbers from 0 - 100% represent growth inhibition, and numbers from -100% - 0 represent cell death. For example, a value of 40 represents 60% growth inhibition. A value of 0 means no net growth occurred over the course of the experiment. A value of -40 indicates 40% of cells at the beginning of the experiment died by the end of the experiment. A value of -100 means all cells are dead at the end of the experiment.
NCI-60 Human Tumor Cell Lines Screen was performed using the standard one-dose NCI protocol, which is described in more detail at https://dtp.cancer.gov/discovery_development/nci-60/default.htm.
Compounds with GIPRCNT values below 10 were considered active. Activity score was based on GIPRCNT using the following formula: […]
Score is 0 for GIPRCNT values of 100 or above, 50 for GIPRCNT values of 0, and 100 for GIPRCNT values of -100.

SMILES | growth
NC(=O)c1ncn([C@@H]2O[C@H](CO)[C@@H](O)[C@H]2O)n1 | 115%
Cc1ccc(NC(=O)COC(=O)c2ccc(S(=O)(=O)N3CCCCCC3)cc2)cc1 | 119%
CN(C)c1ccc(/C=C\c2ccnc3ccccc23)cc1 | 88.7%
C[n+]1ccc(Nc2ccc(NC(=O)c3ccc(Nc4cc[n+](C)c5ccc(N)cc45)cc3)cc2)cc1 | 116%
CO[C@H]1/C=C/O[C@@]2(C)Oc3c(C)c(O)c4c(O)c(c(/C=N/N5CCN(C)CC5)c(O)c4c3C2=O)NC(=O)/C(C)=C\C=C\C(C)[C@H](O)[C@@H](C)[C@@H](O)[C@@H](C)[C@@H](OC(C)=O)[C@@H]1C (stereo not given in full) | 101%
Clc1cccc(Cc2cn3cc(-c4ccccc4)nc3s2)c1 | 48.8%
NNC(=O)NO | 107%
O=C(c1ccccc1)c1ccco1 | 111%
O=C(CCc1nnc(Cn2ccnc2)o1)c1nc2ccccc2[nH]1 | 116%
O=C(NCCCO)c1cc(Cl)ccc1O | 38%
O=C(/C=C/c1cc2ccccc2[nH]c1=O)c1ccc(Cl)cc1 | 80.1%
O=C(CN1CCCCC1)Sc1nnc2sc3ccccc3n12 | 120%
CCN(CC)CCNc1ccc(Cl)cc1Cl | 118%
c1ccc(N2CCN(c3nncc4ccccc34)CC2)nc1 | 108%
COc1ccc2[nH]cc(/C=C3/C(=O)Nc4ccc(Cl)cc43)c2c1 | 81.1%
Clc1nc(Cl)c2ncn(-c3ccccc3)c2n1 | 91.1%
CCCCCCOc1ccc(/C=N/NC(N)=S)cc1 | 76.1%
O=C(Nc1cccc(-n2cc(-c3ccncc3)c(-c3ccc(O)c(Cl)c3)n2)c1)Nc1ccc(Cl)c(C(F)(F)F)c1 | -12.8% (active)
Nc1ccc(C2=NN(c3ccccc3)C(c3ccc(Cl)cc3)C2)cc1 (stereo not given) | 105%
c1ccc2c(c1)[nH]c1c2cc[n+]2cc3c(cc12)CCCC3 | 32.7%

SMILES | growth
O=C1c2ccccc2-c2c1nc1ccccc1[n+]2[O-] | 113%
c1ccc2cc(C[n+]3ccn(CCCCCCCn4cc[n+](Cc5ccc6ccccc6c5)c4)c3)ccc2c1 | 44.3%
O=C(/C=C/c1ccccc1Cl)c1ccc(O)cc1 | 96.1%
CSc1nc2c(c(=O)[nH]1)C(c1ccc(Cl)cc1)C1=C(N2)/C(=C/c2ccc(Cl)cc2)CNC1 (stereo not given) | 87.9%
O=C1/C(=C/c2ccc([N+](=O)[O-])o2)Oc2ccc(Cl)cc21 | 11.2%
COc1ccc(C2=NNC(c3cc(Cc4ccc(O)c(C5CC(c6ccc(OC)cc6)=NN5)c4)ccc3O)C2)cc1 (stereo not given) | 79.4%
CSc1ccc2c(c1)N(CCC1CCCCN1C)c1ccccc1S2 (stereo not given) | 81.7%
Oc1[nH]c2ccc(Cl)cc2c1/C=c1/ccc2c(c1)N=C(c1ccc(C(F)(F)F)cc1)N=2 | 45.8%
Nc1nonc1-c1nc2ccccc2n1CC(=O)Nc1ccc2c(c1)COC2=O | 93.1%
COC(=O)c1ccc2c(c1)nc(-c1ccc(O)c(OC)c1)n2-c1cc(C(C)(C)C)[nH]n1 | 118%
CC(=O)NC1(C(=O)O)CCCC1 | 88.6%
COc1cc(C2=NN(C(C)=O)C(c3ccc(OC(C)=O)cc3OC(C)=O)O2)c(OC(C)=O)c2ccccc12 (stereo not given) | 23.7%
COc1ccc(C2CC(c3ccc(OC)c(OC)c3)=NN2C(=O)c2cc(OC)c(OC)c(OC)c2)c(OC)c1 (stereo not given) | 80.2%
Cc1cc(NC(=O)Nc2cc(Cl)ccc2C)no1 | 142%
Nc1ccc(C2=Nc3cccc4cccc(c34)S2)cc1 | 111%
Nc1c2ccccc2nc2ccccc12 (tested in a mixture with another compound) | 36.2%
O=C(CSc1nc2c(n1Nc1ccccc1)-c1ccccc1SC2)Nc1nc(-c2ccc(Cl)cc2)cs1 | 72%
CCOc1cc(C(C)(C)C)ccc1C1=N[C@H](c2ccc(Cl)cc2)[C@H](c2ccc(Cl)cc2)N1C(=O)N1CCN(CC#Cc2cccc3c2CN([C@@H]2CCC(=O)NC2=O)C3=O)CC1 | 53.4%
O=C(O)c1ccccc1C(=O)OC1CCCC2CCCC21 (stereo not given) | 109%
O=C(Nc1ccccc1Cl)c1cnc2ccc(C3CCNCC3)cn12 | 102%

— PubChem BioAssay (NCI)
